{"source": "PubChem BioAssay AID1259418", "about": "(Broad Institute, 2018)", "note": "Among all 3,400 compounds or so, about 840 (25%) were called active. Roughly 11% stayed inconclusive and do not appear here.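 Rule for the calls: active = fitted half-maximal concentration of signal decrease at or below twice the sample's top tested concentration; inconclusive = flat curve between -70 and -30 percent, or poor fit; inactive = flat within 30 percent, signal rise, or potency above limit.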 These entries were drawn from the full list. Entries with a potency or affinity are not part of this list."}
{"assay": "inhibitors of Toxoplasma growth in IFN-γ-primed HeLa – cell-based, ME49Luc, luciferase, 72 h, dose response (AID 1259418)", "details": "T. gondii ME49Luc in IFN-y HeLa, hits give low values, -100% = high-dose IFN-γ control wells; at 19.5 µM unless noted"}
{"compound": "CN1C(=O)CCc2cc(NC(=O)C3CCCCC3)ccc21", "max activity": "40.8% (inactive)"}
{"compound": "CN1C(=O)CCc2cc(NC(=O)C3CCC3)ccc21", "max activity": "8.04% (inactive)"}
{"compound": "COc1ccc(-c2nc(Nc3cc(OC)c(OC)c(OC)c3)c3ccccc3n2)cc1", "max activity": "-9.87% [at 0.16 µM] (inactive)"}
{"compound": "O=C(CCC1N=C2c3ccccc3N=C(SCc3cc(=O)n4cc(Cl)ccc4n3)N2C1=O)NCc1ccc2c(c1)OCO2", "note": "(stereo not given)", "max activity": "-18.4% [at 10 µM] (inactive)"}
{"compound": "CCCCN(C)C(=O)Cn1c(=O)c(S(=O)(=O)c2ccccc2)cc2cc(C)ccc21", "max activity": "-7.02% [at 0.35 µM] (inactive)"}
{"compound": "COc1ccc(C(=O)N2CCC3(CC2)Nc2ccc(C)c(C)c2-n2cccc23)cc1", "max activity": "7.01% [at 0.68 µM] (inactive)"}
{"compound": "Cc1ccc(S(=O)(=O)N2CCC(C(=O)NCCc3csc(-c4ccccc4)n3)CC2)c(C)c1", "max activity": "19.2% [at 0.35 µM] (inactive)"}
{"compound": "Cc1ccc(S(=O)(=O)N2CCC(C(=O)NCCc3csc(-c4ccccc4)n3)CC2)cc1C", "max activity": "12.1% [at 1.35 µM] (inactive)"}
{"compound": "O=C(NCCc1csc(-c2ccccc2)n1)C1CCN(S(=O)(=O)c2ccccc2F)CC1", "max activity": "8.96% [at 0.16 µM] (inactive)"}
{"compound": "CCS(=O)(=O)N1CCC(C(=O)NCCc2csc(-c3ccccc3)n2)CC1", "max activity": "-17% (inactive)"}
{"compound": "COc1ccc(-c2nc3c(s2)CN(C(=O)Nc2ccccc2C(F)(F)F)CC3)cc1", "max activity": "102% (inactive)"}
{"compound": "Cc1nc(Nc2ccc(F)cn2)sc1C(=O)N1CCC(C(N)=O)(N2CCCCC2)CC1", "max activity": "6.22% (inactive)"}
{"compound": "COc1ccccc1NC(=O)Nc1ccc(-c2nc(-c3cccc(Br)c3)co2)cc1", "max activity": "8.23% (inactive)"}
{"compound": "Cc1ccc2c(c1)cc(S(=O)(=O)c1ccccc1)c(=O)n2CC(=O)NCCC(C)C", "max activity": "-4.39% [at 5 µM] (inactive)"}
{"compound": "COc1ccc(-c2nc(N3CCN(c4cccc(Cl)c4)CC3)c3ccccc3n2)cc1", "max activity": "-7.34% [at 10 µM] (inactive)"}
{"compound": "COC(=O)c1ccccc1NC(=O)N1CCN(Cc2nc(-c3cccc(Cl)c3)oc2C)CC1", "max activity": "3.54% [at 2.6 µM] (inactive)"}
{"compound": "COc1ccccc1NC(=O)CN1CCC2(CC1)N=C(c1ccc(Cl)cc1)C(=O)N2", "max activity": "-13.9% [at 1.35 µM] (inactive)"}
{"compound": "Cc1ccc(C)c(-c2coc(-c3ccc(NC(=O)CC(C)C)cc3)n2)c1", "max activity": "-23% [at 10 µM] (inactive)"}
{"compound": "COc1ccc(-c2nc(CSc3nc4c(c(=O)[nH]3)CN(Cc3ccccc3)CC4)c(C)o2)cc1", "max activity": "9.43% [at 1.35 µM] (inactive)"}
{"compound": "Cn1cnc2c1C(C(=O)O)CN(C(=O)c1ccsc1)C2", "note": "(stereo not given)", "max activity": "44.9% (inactive)"}
